Rows were chosen to be rich in hits. Some 2.4% of all compounds tested hit in one or more screens of this group.
FEN1 inh: qHTS Assay for the Inhibitors of Human Flap endonuclease 1 (FEN1); Potency, µM (highest dose often 114 µM), most hits filed as inhibitors; Recombinant FEN1 flap cleavage, fluorescence, 15 min; actives 0.35% (n = 390,000); further: nearly all actives have a fitted effect of over 65% in size
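Concentration–response screening of FEN1 (10 nM): 15 min compound preincubation at room temperature, reaction started with 50 nM substrate and read at 0 and 15 min. Corrected, normalized data were fitted by a four-parameter Hill equation.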
Pol eta inh: qHTS for Inhibitors of Polymerase Eta; Potency, µM (series often up to 114 µM), hits mostly inhibitors; DNA polymerase eta (Homo sapiens), Q9Y253; recombinant Pol eta, fluorescent DNA replication assay; actives 1.2% (n = 390,000)
Target sequence (Q9Y253 whole entry, looked up): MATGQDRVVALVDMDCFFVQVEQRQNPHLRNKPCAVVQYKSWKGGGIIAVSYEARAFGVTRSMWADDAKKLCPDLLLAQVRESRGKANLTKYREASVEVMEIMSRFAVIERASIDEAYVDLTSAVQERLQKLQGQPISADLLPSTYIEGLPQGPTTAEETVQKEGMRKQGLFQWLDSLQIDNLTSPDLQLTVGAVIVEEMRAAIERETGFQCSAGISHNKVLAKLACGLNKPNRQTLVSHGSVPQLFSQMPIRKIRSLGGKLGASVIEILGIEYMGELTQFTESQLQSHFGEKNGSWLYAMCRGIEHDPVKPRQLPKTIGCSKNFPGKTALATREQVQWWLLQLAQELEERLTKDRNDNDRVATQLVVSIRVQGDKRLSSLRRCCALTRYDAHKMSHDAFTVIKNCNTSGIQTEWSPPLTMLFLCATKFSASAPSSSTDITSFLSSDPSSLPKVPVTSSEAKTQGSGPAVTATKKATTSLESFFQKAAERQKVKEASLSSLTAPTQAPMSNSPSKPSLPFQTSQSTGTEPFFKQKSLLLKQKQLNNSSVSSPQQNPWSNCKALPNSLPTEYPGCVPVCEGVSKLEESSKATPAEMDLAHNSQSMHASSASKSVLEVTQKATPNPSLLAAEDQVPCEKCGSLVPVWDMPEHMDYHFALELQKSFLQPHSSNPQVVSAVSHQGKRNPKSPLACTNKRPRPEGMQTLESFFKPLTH
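Pol eta (10 nM) was preincubated with compounds for 15 min at room temperature, after which fluorescent replication substrate (50 nM final) was added to start the reaction. Fluorescence was read kinetically at 0 and 10 min.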
Pol kappa inh: qHTS for Inhibitors of Polymerase Kappa; DNA polymerase kappa (Homo sapiens), Q9UBT6; purified Pol kappa, fluorescent DNA synthesis assay, 10 min; Potency, µM (top dose mostly 107 µM), hits mostly inhibitors; actives 0.53% (n = 400,000); AID 588579, 2011
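Activity was followed as the change in fluorescence between reads at 0 and 10 min after starting the reaction with 50 nM substrate. Beforehand, 10 nM polymerase had been preincubated with compound for 15 min at room temperature.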
WRN helicase inh: qHTS for Inhibitors of WRN Helicase; Bifunctional 3'-5' exonuclease/ATP-dependent helicase WRN (Homo sapiens), Q14191; WRN helicase unwinding, fluorescent forked duplex, kinetic; Potency, µM (series often up to 114 µM), usual class: inhibitors; actives 0.46% (n = 360,000); AID 651768, 2012; further: nearly all actives have a fitted effect of over 55% in size
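Kinetic red-fluorescence monitoring (525/598 nm) tracks WRN helicase activity after 100 nM fluorophore-quencher forked duplex and 2 mM ATP are added to 20 nM enzyme pretreated 15 min at room temperature with compound.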
Pol iota inh: qHTS for Inhibitors of Polymerase Iota | DNA polymerase iota (Homo sapiens), Q9UNA4 | Pol iota fluorescent replication assay, 10 min | Potency, µM (series often up to 115 µM), usual class: inhibitors | actives 1% (n = 390,000)
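Fluorescent replication assay read twice, at 0 min and 10 min after adding 50 nM (final) substrate. Enzyme (10 nM) and compounds were first incubated 15 min at room temperature; enzyme-free buffer wells were negative controls.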
POLB inh: qHTS Assay for Inhibitors of DNA Polymerase Beta | Pol beta primer extension/strand displacement, fluorescence kinetic | Potency, µM (highest dose often 114 µM), hits mostly inhibitors | actives 1.3% (n = 340,000)
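Human Pol beta at 10 nM; strand-displacement substrate 50 nM final. Compound exposure 15 min at room temperature before start, reaction 10 min at room temperature.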
Numbers stand for hits; 0 = inactive; ? = inconclusive; - = no result given; ! = not active in a repeat; [ ] = another dose, or the depositor's remark. The call rests on the fitted dose curve; in most records, active means well fitted curve in the direction sought with a large enough effect; inconclusive means small, poorly fitted or top-dose-only effect, or another doubt; inactive means no such curve, though single readings can be large; an effect the other way counts as inactive or inconclusive.

SMILES | FEN1 inh | Pol eta inh | Pol kappa inh | WRN helicase inh | Pol iota inh | POLB inh
Cc1cc2cc3c(cc2nc1SCC(=O)N1CCN(C(=O)c2ccco2)CC1)OCO3 | 0 | 0 | 0 | 0 | 70.8µM | ?
CCCN1CNc2c(c(=O)[nH]c(=S)n2CCc2ccsc2)C1 | 0 | - | 0 | - | 0 | -
Cc1ccc(-c2cc(C(=O)Nc3ccc(S(=O)(=O)Nc4nccs4)cc3)c3ccccc3n2)c(C)c1 | 0 | 35.5µM | 0 | 0 | ? | 0
CCCCOC(=O)c1ccc(NC(=O)CSc2nc3c(c(=O)[nH]2)CCCC3)cc1 | 0 | - | 0 | - | 0 | 0
O=C1N=C(N2CCOCC2)S/C1=C\c1ccc(OS(=O)(=O)c2ccccc2)cc1 | 0 | 0 | 0 | 0 | 0 | 0
COC(=O)CN1C(=O)CSc2ccc(S(=O)(=O)Nc3c(C)cc(C)cc3C)cc21 | 0 | 0 | 0 | - | 0 | ?
Cc1oc(-c2ccccc2Cl)nc1CS(=O)CC(=O)NCc1ccc(Cl)cc1 (stereo not drawn) | 0 | 0 | 0 | 0 | 79µM! | 0
c1nc(SSc2ncc3n[nH]nc3n2)nc2n[nH]nc12 | ? | - | 0 | - | ? | -
Cc1cc(NCCCCCCCNc2cc(C)nc3cc([N+](=O)[O-])ccc23)c2ccc([N+](=O)[O-])cc2n1 | 45µM | ? | 0 | ? | 0 | -
C[C@H](NC(=O)C1CC(=O)N(c2ccc3c(c2)OCO3)C1)C(=O)NC1CCCC1 (stereo partly drawn) | 0 | 0 | 0 | 0 | 0 | 0
Cc1ccccc1-n1c(C)cc(/C=N/Nc2ccc([N+](=O)[O-])cn2)c1C | 0 | 0 | 0 | 0 | 0 | 0
O=C(O)CN1C(=O)C=CC1=O | - | ? | - | 0 | - | -
CCN(CC)C(=O)/C(C#N)=C/c1cc(O)c(O)c([N+](=O)[O-])c1 | - | - | 6.7µM | - | - | -
O=c1cc(-c2ccccc2)nc2cc(-c3ccco3)[nH]n12 | 0 | 0 | 0 | 0 | 0 | 50.1µM
Cc1noc(NS(=O)(=O)c2ccc(NC(=O)c3ccc(N4C(=O)c5ccccc5C4=O)cc3)cc2)c1C | 0 | 79.4µM | ? | ? | ? | 35.5µM
COC(=O)CCC(=O)OC1(C)C(=O)C=C2C=C(C3CC3)N(C3CC3)C=C2C1=O (stereo not drawn) | 0 | 0 | 0 | 0 | 14µM | 0
COc1ccc(Nc2nc(N3CCCC3)nc3ccccc23)c(OC)c1 | 50.1µM | 0 | 0 | ? | ? | 20µM
c1ccc(Nc2ncnc3ccc(-c4cccnc4)cc23)cc1 | - | - | 0 | - | - | -

High-throughput results as filed in PubChem.
